# Columns and labels:
# Assay in all cases: DAPPL (digital affinity profiling via proximity ligation, sequencing); 10 mM Tris-HCl pH 7.5, 50 mM NaCl, 1 mM DTT, 4% glycerol, room temperature, 30 min; GST-TFs on glutathione beads, 16-mer random dsDNA library, 0.1% formaldehyde crosslink after washing; high values mean tight binding
# [1] = target: T1, FEV (Homo sapiens, UniProt Q99581 1-238); details: protein: recombinant; tags: N-terminal GST; dsDNA, one strand shown
# T1 sequence: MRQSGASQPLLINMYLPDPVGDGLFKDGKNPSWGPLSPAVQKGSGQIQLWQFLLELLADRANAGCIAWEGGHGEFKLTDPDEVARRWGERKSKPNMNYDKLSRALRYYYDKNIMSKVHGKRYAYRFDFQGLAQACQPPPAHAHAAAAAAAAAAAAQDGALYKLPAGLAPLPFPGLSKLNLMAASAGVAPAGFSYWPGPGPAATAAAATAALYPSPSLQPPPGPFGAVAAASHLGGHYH
# Summary of the method: (§1)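 In yeast, human transcription factors were expressed with a GST fusion, then pulled down on glutathione beads and given DNA barcodes. Pooled with a tag-only sample, they were exposed to 200 nmole of a 16-mer random double-stranded DNA library (Tris/NaCl/DTT/glycerol buffer, room temperature, 30 min), washed, crosslinked with 0.1% formaldehyde, proximity-ligated using BsaI/T4 ligase for 1 h at 37 °C, PCR-amplified and read on an Illumina NextSeq500. Each hexamer's frequency of reads for a factor, divided by the matching frequency for the tag-only sample, gives the binding signal.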
# [2] = target: ETV5 (Homo sapiens, UniProt P41161 1-510); details: protein: recombinant; tags: N-terminal GST; dsDNA, one strand shown
# Summary of the method: as §1
# [3] = target: HSF1 (Homo sapiens, UniProt Q00613 1-529); details: protein: recombinant; tags: N-terminal GST; chain copies: 3; dsDNA, one strand shown
# Summary of the method: as §1
# [4] = target: T2, SPIC (Homo sapiens, UniProt Q8N5J4 1-248); details: protein: recombinant; tags: N-terminal GST; dsDNA, one strand shown
# T2 sequence: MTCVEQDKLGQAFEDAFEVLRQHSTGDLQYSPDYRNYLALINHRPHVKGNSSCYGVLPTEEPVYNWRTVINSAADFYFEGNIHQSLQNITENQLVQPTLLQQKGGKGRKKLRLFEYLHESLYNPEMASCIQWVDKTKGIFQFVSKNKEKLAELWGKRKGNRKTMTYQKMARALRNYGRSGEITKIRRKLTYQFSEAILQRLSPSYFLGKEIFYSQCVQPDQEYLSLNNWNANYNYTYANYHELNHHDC
# Summary of the method: as §1
# [5] = target: ELF4 (Homo sapiens, UniProt Q99607 1-663); details: protein: recombinant; tags: N-terminal GST; dsDNA, one strand shown
# Summary of the method: as §1
# [6] = target: T3, ELK4 (Homo sapiens, UniProt P28324-2 1-405); details: protein: recombinant; tags: N-terminal GST; dsDNA, one strand shown
# T3 sequence: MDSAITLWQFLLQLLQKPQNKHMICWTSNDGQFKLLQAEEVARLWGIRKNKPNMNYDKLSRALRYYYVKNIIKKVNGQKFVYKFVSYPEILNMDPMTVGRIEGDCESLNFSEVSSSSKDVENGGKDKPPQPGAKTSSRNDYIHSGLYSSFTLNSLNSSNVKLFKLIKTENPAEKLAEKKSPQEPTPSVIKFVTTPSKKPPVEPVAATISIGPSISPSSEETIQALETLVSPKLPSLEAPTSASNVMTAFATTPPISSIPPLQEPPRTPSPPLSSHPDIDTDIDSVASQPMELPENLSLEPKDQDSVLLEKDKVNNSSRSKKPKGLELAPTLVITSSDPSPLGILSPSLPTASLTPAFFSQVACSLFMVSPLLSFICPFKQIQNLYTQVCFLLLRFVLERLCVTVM
# Summary of the method: as §1
# [7] = target: T4, ETV2 (Homo sapiens, UniProt O00321 1-342); details: protein: recombinant; tags: N-terminal GST; dsDNA, one strand shown
# T4 sequence: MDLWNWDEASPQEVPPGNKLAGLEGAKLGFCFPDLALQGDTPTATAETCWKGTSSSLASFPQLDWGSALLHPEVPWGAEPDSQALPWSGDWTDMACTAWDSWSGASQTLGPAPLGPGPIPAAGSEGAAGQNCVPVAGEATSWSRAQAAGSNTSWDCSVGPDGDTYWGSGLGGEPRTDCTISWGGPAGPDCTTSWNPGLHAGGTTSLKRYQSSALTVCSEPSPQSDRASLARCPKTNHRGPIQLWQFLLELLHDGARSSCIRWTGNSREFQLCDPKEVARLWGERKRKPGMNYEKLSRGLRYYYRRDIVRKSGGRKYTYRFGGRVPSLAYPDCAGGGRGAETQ
# Summary of the method: as §1
# [8] = target: T5, ELF3 (Homo sapiens, UniProt P78545 1-371); details: protein: recombinant; tags: N-terminal GST; dsDNA, one strand shown
# T5 sequence: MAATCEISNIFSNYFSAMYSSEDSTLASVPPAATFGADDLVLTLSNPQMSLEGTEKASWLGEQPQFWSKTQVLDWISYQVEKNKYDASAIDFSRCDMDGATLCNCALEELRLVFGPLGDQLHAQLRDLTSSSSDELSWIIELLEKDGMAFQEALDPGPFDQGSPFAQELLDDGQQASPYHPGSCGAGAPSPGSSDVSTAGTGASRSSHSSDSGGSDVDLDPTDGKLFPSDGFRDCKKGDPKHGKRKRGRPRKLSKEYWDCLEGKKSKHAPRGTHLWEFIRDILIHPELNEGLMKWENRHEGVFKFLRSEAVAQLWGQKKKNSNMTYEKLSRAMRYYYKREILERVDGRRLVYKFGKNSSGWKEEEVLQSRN
# Summary of the method: as §1
# [9] = target: CRX (Homo sapiens, UniProt O43186 1-299); details: protein: recombinant; tags: N-terminal GST; dsDNA, one strand shown
# Summary of the method: as §1
# [10] = target: ETV1 (Homo sapiens, UniProt P50549 1-477); details: protein: recombinant; tags: N-terminal GST; dsDNA, one strand shown
# Summary of the method: as §1
# [11] = target: T6, ERF (Homo sapiens, UniProt P50548 1-548); details: protein: recombinant; tags: N-terminal GST; dsDNA, one strand shown
# T6 sequence: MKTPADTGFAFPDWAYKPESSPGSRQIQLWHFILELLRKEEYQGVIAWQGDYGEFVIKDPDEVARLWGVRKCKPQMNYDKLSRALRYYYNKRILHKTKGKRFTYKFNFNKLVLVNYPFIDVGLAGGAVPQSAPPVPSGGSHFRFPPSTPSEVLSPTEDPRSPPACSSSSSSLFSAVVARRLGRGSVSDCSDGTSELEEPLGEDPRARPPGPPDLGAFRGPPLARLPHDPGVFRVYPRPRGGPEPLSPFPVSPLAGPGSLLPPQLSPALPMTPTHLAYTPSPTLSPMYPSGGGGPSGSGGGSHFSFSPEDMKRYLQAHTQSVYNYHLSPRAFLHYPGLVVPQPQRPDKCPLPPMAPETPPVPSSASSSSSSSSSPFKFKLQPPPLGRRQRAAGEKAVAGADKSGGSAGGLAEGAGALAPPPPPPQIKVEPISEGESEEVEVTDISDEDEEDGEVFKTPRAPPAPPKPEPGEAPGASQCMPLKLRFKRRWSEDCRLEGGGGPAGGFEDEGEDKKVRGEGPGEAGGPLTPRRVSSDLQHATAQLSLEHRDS
# Summary of the method: as §1
# [12] = target: T7, ETV3L (Homo sapiens, UniProt Q6ZN32 1-361); details: protein: recombinant; tags: N-terminal GST; dsDNA, one strand shown
# T7 sequence: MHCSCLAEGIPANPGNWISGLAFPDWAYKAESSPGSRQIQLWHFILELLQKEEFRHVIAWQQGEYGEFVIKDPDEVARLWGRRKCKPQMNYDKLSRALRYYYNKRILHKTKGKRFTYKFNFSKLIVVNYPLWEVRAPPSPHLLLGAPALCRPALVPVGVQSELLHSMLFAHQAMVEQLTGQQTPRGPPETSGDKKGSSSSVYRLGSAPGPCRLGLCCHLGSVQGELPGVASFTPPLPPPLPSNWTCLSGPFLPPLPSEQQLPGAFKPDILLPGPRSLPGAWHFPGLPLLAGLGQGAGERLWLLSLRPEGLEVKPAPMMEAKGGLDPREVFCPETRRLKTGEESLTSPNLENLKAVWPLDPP
# Summary of the method: as §1
# [13] = target: T8, ETS2 (Homo sapiens, UniProt P15036 1-469); details: protein: recombinant; tags: N-terminal GST; dsDNA, one strand shown
# T8 sequence: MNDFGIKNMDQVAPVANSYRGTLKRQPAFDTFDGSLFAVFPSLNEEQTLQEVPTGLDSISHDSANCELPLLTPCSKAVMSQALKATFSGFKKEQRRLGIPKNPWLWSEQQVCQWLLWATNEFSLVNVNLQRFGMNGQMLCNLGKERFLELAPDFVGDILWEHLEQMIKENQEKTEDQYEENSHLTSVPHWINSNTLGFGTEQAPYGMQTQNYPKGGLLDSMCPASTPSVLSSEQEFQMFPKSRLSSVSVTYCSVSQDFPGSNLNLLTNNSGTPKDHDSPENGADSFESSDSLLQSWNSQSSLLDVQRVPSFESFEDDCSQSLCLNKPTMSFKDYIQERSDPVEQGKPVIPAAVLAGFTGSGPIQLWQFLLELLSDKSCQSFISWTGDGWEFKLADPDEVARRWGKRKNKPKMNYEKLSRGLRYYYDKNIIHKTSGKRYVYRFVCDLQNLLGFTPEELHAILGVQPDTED
# Summary of the method: as §1
# [14] = target: T9, SPDEF (Homo sapiens, UniProt O95238 1-335); details: protein: recombinant; tags: N-terminal GST; dsDNA, one strand shown
# T9 sequence: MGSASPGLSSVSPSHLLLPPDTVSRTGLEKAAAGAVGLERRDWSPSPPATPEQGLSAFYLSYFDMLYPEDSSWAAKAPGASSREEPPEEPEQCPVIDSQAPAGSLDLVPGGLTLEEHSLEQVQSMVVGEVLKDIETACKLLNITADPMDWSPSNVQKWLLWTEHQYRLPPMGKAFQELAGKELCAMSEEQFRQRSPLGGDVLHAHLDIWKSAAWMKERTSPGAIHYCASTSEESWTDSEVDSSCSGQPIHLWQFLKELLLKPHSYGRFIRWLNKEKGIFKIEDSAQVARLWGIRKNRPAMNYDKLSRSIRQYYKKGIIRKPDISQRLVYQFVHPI
# Summary of the method: as §1
# [15] = target: T10, ETV7 (Homo sapiens, UniProt Q9Y603 1-341); details: protein: recombinant; tags: N-terminal GST; dsDNA, one strand shown
# T10 sequence: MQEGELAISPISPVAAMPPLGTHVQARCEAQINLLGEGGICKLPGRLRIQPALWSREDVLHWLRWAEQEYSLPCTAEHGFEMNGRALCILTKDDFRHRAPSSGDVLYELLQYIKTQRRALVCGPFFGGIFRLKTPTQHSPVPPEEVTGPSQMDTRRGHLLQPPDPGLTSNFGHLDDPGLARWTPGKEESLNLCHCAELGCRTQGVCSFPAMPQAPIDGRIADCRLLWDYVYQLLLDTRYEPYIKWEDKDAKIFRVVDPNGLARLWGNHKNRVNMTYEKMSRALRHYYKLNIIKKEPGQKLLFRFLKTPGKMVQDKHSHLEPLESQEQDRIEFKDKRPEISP
# Summary of the method: as §1
# [16] = target: T11, ELF5 (Homo sapiens, UniProt Q9UKW6-2 1-255); details: protein: recombinant; tags: N-terminal GST; dsDNA, one strand shown
# T11 sequence: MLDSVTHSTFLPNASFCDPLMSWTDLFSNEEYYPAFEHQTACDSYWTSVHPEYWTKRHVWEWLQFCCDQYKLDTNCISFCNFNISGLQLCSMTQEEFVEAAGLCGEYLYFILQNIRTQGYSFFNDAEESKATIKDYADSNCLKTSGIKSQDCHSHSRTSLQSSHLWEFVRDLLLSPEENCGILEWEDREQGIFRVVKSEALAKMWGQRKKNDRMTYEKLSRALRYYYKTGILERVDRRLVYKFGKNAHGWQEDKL
# Summary of the method: as §1
# [17] = target: T12, ETV3 (Homo sapiens, UniProt P41162-2 1-143); details: protein: recombinant; tags: N-terminal GST; dsDNA, one strand shown
# T12 sequence: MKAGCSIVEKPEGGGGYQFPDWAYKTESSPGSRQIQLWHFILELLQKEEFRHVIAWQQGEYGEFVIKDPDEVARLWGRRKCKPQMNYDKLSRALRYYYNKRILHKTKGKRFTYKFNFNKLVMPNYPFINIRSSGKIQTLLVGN
# Summary of the method: as §1
# [18] = target: ETV6 (Homo sapiens, UniProt P41212 1-452); details: protein: recombinant; tags: N-terminal GST; dsDNA, one strand shown
# Summary of the method: as §1
# Sequence of CRX (O43186 whole entry): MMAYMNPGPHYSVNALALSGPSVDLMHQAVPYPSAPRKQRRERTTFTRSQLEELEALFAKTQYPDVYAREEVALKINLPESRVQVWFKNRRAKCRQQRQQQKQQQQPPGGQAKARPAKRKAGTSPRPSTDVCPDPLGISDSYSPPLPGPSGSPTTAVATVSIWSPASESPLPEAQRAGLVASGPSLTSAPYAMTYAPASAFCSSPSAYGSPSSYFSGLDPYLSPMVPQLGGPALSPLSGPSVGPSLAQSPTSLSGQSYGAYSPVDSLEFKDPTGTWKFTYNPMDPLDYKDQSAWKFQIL
# Sequence of HSF1 (Q00613 whole entry): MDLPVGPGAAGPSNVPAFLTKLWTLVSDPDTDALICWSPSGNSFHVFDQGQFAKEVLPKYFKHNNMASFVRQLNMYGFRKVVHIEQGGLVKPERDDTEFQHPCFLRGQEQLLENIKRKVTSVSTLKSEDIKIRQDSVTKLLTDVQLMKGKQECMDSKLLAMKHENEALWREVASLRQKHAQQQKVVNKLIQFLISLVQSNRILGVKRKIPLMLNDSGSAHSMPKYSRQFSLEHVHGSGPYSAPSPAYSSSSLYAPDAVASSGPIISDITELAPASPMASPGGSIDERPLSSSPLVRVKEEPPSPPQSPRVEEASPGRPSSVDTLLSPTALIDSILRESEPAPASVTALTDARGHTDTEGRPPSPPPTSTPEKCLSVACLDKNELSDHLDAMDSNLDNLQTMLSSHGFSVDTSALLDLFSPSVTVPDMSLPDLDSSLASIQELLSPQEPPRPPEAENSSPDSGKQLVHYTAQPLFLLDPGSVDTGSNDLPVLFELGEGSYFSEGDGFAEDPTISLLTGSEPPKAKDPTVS
# Sequence of ETV6 (P41212 whole entry): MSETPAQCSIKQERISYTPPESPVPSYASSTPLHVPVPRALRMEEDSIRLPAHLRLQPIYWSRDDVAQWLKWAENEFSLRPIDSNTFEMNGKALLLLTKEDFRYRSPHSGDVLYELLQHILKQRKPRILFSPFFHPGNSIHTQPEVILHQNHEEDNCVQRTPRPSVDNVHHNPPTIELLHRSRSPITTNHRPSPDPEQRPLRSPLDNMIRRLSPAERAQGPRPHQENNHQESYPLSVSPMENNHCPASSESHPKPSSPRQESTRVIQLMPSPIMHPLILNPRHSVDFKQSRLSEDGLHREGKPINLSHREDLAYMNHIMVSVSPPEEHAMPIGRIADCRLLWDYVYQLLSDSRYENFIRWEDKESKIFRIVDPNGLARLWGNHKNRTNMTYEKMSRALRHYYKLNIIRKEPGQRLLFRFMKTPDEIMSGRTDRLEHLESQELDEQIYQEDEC
# Sequence of ETV5 (P41161 whole entry): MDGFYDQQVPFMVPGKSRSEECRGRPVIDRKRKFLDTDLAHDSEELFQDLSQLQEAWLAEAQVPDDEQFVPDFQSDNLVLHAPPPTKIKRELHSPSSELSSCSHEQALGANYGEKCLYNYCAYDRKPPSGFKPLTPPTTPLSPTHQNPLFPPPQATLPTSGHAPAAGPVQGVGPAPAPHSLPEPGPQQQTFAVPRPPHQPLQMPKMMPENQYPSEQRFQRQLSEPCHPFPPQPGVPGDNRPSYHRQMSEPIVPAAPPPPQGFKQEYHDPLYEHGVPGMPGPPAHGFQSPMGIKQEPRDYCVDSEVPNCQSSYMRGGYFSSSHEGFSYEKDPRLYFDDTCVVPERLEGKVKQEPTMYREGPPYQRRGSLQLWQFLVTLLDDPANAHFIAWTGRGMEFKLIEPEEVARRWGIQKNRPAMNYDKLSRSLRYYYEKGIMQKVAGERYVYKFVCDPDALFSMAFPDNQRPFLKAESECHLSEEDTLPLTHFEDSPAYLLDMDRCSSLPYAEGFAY
# Sequence of ELF4 (Q99607 whole entry): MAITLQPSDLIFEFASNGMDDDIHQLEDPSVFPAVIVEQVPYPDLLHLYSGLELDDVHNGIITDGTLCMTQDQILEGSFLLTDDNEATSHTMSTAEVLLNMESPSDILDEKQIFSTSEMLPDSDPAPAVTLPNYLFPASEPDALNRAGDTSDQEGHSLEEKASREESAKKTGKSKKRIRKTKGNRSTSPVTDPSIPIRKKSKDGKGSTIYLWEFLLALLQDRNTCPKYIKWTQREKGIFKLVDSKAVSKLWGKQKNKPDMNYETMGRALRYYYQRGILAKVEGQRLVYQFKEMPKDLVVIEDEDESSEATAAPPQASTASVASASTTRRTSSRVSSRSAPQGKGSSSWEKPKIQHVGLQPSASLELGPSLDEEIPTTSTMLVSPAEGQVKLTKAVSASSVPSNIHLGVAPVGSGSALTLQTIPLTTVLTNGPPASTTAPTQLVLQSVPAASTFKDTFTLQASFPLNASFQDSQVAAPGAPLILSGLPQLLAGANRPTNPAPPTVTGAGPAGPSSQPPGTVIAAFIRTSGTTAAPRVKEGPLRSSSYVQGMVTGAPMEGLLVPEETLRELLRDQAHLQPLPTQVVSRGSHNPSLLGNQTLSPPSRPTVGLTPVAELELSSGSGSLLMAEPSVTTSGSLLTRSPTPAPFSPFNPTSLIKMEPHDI
# Sequence of ETV1 (P50549 whole entry): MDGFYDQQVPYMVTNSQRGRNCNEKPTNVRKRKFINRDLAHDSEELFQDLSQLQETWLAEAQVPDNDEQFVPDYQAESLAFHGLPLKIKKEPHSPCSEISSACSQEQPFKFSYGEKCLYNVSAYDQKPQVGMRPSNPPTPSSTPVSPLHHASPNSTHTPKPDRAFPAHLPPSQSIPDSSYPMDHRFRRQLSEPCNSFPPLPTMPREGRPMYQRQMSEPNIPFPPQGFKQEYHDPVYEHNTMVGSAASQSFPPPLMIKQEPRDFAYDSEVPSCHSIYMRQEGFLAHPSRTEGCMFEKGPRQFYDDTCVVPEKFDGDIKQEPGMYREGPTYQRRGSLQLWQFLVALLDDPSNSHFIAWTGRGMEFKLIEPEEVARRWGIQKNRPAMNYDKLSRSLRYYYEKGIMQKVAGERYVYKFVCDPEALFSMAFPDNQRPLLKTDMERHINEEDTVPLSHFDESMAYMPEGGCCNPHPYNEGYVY
sequence,measurement,setting,value
TAAGTT,binding signal,[1],"1.24 fold enrichment (6-mer frequency, TF over GST control)"
same,binding signal,[2],"1.37 fold enrichment (6-mer frequency, TF over GST control)"
same,binding signal,[3],"1.45 fold enrichment (6-mer frequency, TF over GST control)"
same,binding signal,[4],"1.36 fold enrichment (6-mer frequency, TF over GST control)"
same,binding signal,[5],"1.34 fold enrichment (6-mer frequency, TF over GST control)"
same,binding signal,[6],"1.22 fold enrichment (6-mer frequency, TF over GST control)"
same,binding signal,[7],"1.25 fold enrichment (6-mer frequency, TF over GST control)"
same,binding signal,[8],"1.09 fold enrichment (6-mer frequency, TF over GST control)"
same,binding signal,[9],"1.94 fold enrichment (6-mer frequency, TF over GST control)"
same,binding signal,[10],"1.34 fold enrichment (6-mer frequency, TF over GST control)"
same,binding signal,[11],"1.18 fold enrichment (6-mer frequency, TF over GST control)"
same,binding signal,[12],"1.4 fold enrichment (6-mer frequency, TF over GST control)"
same,binding signal,[13],"1.38 fold enrichment (6-mer frequency, TF over GST control)"
same,binding signal,[14],"1.42 fold enrichment (6-mer frequency, TF over GST control)"
same,binding signal,[15],"1.36 fold enrichment (6-mer frequency, TF over GST control)"
same,binding signal,[16],"1.29 fold enrichment (6-mer frequency, TF over GST control)"
same,binding signal,[17],"1.27 fold enrichment (6-mer frequency, TF over GST control)"
same,binding signal,[18],"1.49 fold enrichment (6-mer frequency, TF over GST control)"

# Reference: paper PMC7862700, “An all-to-all approach to the identification of sequence-specific readers for epigenetic DNA modifications on cytosine”
